Hits are enriched below; roughly 21% of the tested compounds scored in any of these assays.
Pf growth 48h: P. falciparum growth inhibition at 48 hours (one generation). AID 504832. 5.9% of 310,000 active. Potency, µM (titrated, usually from 28.7 µM), hits mostly inhibitors. P. falciparum luciferase growth in erythrocytes, 48 h
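Erythrocytes infected with P. falciparum carrying an integrated firefly luciferase reporter (2% hematocrit, 0.1% parasitemia final) were exposed to compounds in RPMI 1640 with 0.5% Albumax at 37 C, 5% CO2. Growth inhibition was scored as reduced luminescence.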
Shiga inhibitor: blocks Shiga toxin action in Vero cells | Vero cells, Shiga toxin protein synthesis inhibition reporter | inhibition, % at 38.7 µM | 9.2% of 290,000 active | AID 2315; in the data active = inhibition mostly above about 28%, no sharp cut-off; inactive = mostly below about 43%
NS1 function inh: blocks influenza NS1 protein function; Potency, µM (highest dose often 46.1 µM); 0.4% of 270,000 active; calls by dose curve; note: actives are rising curves; nearly all actives have a fitted effect of over 50% in size
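S. cerevisiae expressing influenza A NS1, grown in glucose, washed, then diluted 1:100 into pH 6.0 -URA galactose medium with 23 nl compound. Growth recovery read as OD600; NS1-free strain serves as control.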
Cycloheximide cs: affects cycloheximide protein synthesis inhibition readout, counter-screen | max response, % | cell reporter, cycloheximide protein synthesis inhibition counterscreen | 12% of 300,000 active; in the data active = max response mostly above about 13%, no sharp cut-off; inactive = mostly below about 14%; note: read at 38.3 µM for the half of the compounds with a filed dose
Pf growth 96h: inhibits malaria parasite growth, 96 h; Potency, µM (highest dose often 28.7 µM), usual class: inhibitors; P. falciparum luciferase reporter growth, 96 h; AID 504834; 6.9% of 320,000 active
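Delayed-death screen, second-generation endpoint: infected erythrocytes, 2% hematocrit, 0.05% parasitemia final; 96 hours at 37 C, 5% CO2; luciferase detection reagent; luminescence decrease equals reduced growth.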
Of the large screens only hits and unclear results are named; the others gave an inactive call. Unless noted, calls come from the whole dose curve; as a rule, active = well fitted inhibition curve with a large enough effect; inconclusive = small, poorly fitted or top-dose-only effect, or another doubt; inactive = no such curve, though single readings can be large or run the other way.

COc1ccc(/C=C/C(=O)N(C(C)C)C(C)C)cc1Br	Pf growth 48h 6.6µM, Shiga inhibitor 51, Cycloheximide cs 24, Pf growth 96h inconclusive
COc1ccccc1C(=O)NCCN=C1NS(=O)(=O)c2ccccc21	none
O=C(CSCc1ccccc1)Nc1cccc(C(=O)Nc2ccccc2C(=O)O)c1	none
CCOC(=O)c1csc(NC(=O)CN2CCN(C)CC2)n1	none
CCN(C(=O)COn1nnc2ccc(S(=O)(=O)N(C)C)cc21)C1CCS(=O)(=O)C1 (configuration not stated)	none (no result: Shiga inhibitor, NS1 function inh, Cycloheximide cs)
CC1CCCC(C)N1C(=O)COC(=O)C(Cc1ccccc1)NC(=O)c1cccs1 (configuration not stated)	none
Cc1ccc(C)c2[nH]c(=O)c(CN(CC3CCCO3)C(=O)NC3CCCCC3)cc12 (configuration not stated)	none
Cc1nn(Cc2ccc(Cl)cc2)c(C)c1NC(=O)CSc1n[nH]c(C)c1[N+](=O)[O-]	Pf growth 96h 13µM
O=C(N/N=C\c1coc2ccccc2c1=O)c1ccco1	none
CC(=O)c1ccc(OCC(O)CN2CCC(C)CC2)cc1 (configuration not stated)	Pf growth 96h inconclusive (no result: Pf growth 48h)
Cc1nc2sc(C(c3cccs3)N3CCN(c4cccc(Cl)c4)CC3)c(O)n2n1 (configuration not stated)	Pf growth 96h inconclusive
CN(C(=O)c1ccc(NC(=O)Cc2ccc(NC(=O)C3CCCN(C(=O)C4CCCC4)C3)cc2)cc1)C1CC1 (configuration not stated)	Pf growth 48h inconclusive, Pf growth 96h 11.7µM (no result: Shiga inhibitor, NS1 function inh, Cycloheximide cs)
CCN1CCN(Cc2nc3c(c(=O)n(C)c(=O)n3C)n2CCCc2ccccc2)CC1	none (no result: Pf growth 96h)
Cc1nnc(SCC(=O)Nc2ccccc2NC(=O)CSc2nnc(C)s2)s1	none
Cc1ccc(SCC(=O)NCc2ccccc2)cc1	Shiga inhibitor 71.3, Cycloheximide cs 21.3, Pf growth 96h inconclusive
CC(C)CN(C)Cc1c(C(=O)N2CCc3ccccc3C2)nc2ccc(Cl)cn12	Pf growth 48h 7.4µM, Pf growth 96h inconclusive
O=C(c1ccco1)N1CCN(c2ncnc3c2[nH]c2ccccc23)CC1	Pf growth 48h inconclusive
O=[N+]([O-])c1ccc(/C=N/Nc2ccccn2)cc1	Shiga inhibitor 60, Cycloheximide cs 20, Pf growth 96h inconclusive
Brc1ccccc1C1=Nn2c(nnc2-c2ccccc2)SC1	Pf growth 48h inconclusive, Pf growth 96h 8.3µM
N#Cc1ccc(C(=O)Nc2ccc(N3CCN(C(=O)c4ccco4)CC3)cc2)c(F)c1	Pf growth 48h inconclusive
CCOC(=O)Cn1c(=NC(=O)c2nc3ccccc3s2)sc2cc(S(N)(=O)=O)ccc21	none
Cc1cccc(COCC(CC(C)C)N2CCN(C(=O)c3ccc(C(C)(C)C)cc3)CCC2=O)c1 (configuration not stated)	Pf growth 48h 7.38µM, Pf growth 96h inconclusive
COc1ccc(OC)c(CNC(=O)CCSCc2ccc(F)cc2Cl)c1	none
CCOC(=O)C(CC)(CCC(=O)O)c1csc(N)n1 (configuration not stated)	none (no result: Pf growth 48h, Pf growth 96h)
CS(=O)(=O)CCC(C(=O)OCc1ccc(Br)cc1)N1C(=O)c2ccccc2C1=O (configuration not stated)	none
COc1ccc(C)cc1NC(=O)c1nnn(CCc2ccccc2)c1N	Pf growth 96h inconclusive (no result: Pf growth 48h)
CC1CCCc2sc3nc(NCc4ccco4)n4ncnc4c3c21 (configuration not stated)	Pf growth 48h inconclusive, Cycloheximide cs 23.5
COc1ccc2c(c1)CCc1c(-c3noc4c3CCc3cc(OC)ccc3-4)noc1-2	none (no result: Pf growth 48h, Shiga inhibitor, Cycloheximide cs, Pf growth 96h)
CCC(C)(C)C1CCC(=NNC(=O)c2ccoc2C)CC1 (configuration not stated)	Shiga inhibitor 69, NS1 function inh inconclusive, Cycloheximide cs 56 (no result: Pf growth 48h)
Cc1ccc(OCC(=O)N2CCCCCCC2)cc1C	Shiga inhibitor 29, Cycloheximide cs 21
O=C(Nc1cccs1)Nc1ccc(Br)cc1F	Pf growth 48h inconclusive, Shiga inhibitor 194.2, Cycloheximide cs 67.0, Pf growth 96h 11.7µM
COC(=O)c1ccccc1NC(=O)NCCc1ccccc1OC	Shiga inhibitor 83, Cycloheximide cs 28
C/C(=N\NC(=O)c1ccoc1C)c1ccccc1	Shiga inhibitor 63.6, Cycloheximide cs 44.1
c1cc(-n2nnc3cnccc32)ccn1	none
Cc1cc(N2CCOCC2)nc2ccc(NC(=O)CCC(=O)N3CCCC(C)C3)cc12 (configuration not stated)	Cycloheximide cs 54, Pf growth 96h inconclusive
CCCc1cc2c(=O)c(-c3ccc4c(c3)OCCO4)coc2cc1OS(C)(=O)=O	Shiga inhibitor 45, Cycloheximide cs 56, Pf growth 96h inconclusive
C/C(=C\c1ccccc1)C(=O)Nc1ccc(Cl)cn1	Shiga inhibitor 95.4, Cycloheximide cs 39.2
O=C(CN1CCOCC1)Nc1ccc(OC(F)(F)F)cc1	Cycloheximide cs 20.9
CSc1ccccc1C(=O)Nc1nc2ccccc2c(=O)[nH]1	Shiga inhibitor 80, Cycloheximide cs 32
O=S(=O)(Nc1nc2ccc(S(=O)(=O)N3CCCC3)cc2s1)c1ccc(F)cc1	none (no result: Pf growth 48h)
O=C(Nc1nc(-c2ccccc2)cs1)Nc1ccc(F)cc1F	Shiga inhibitor 59, Cycloheximide cs 28 (no result: NS1 function inh)
O=C(NCc1ccc(F)cc1)c1cnccn1	Cycloheximide cs 10.5
CCCc1nc(SCC(N)=O)[nH]c(=O)c1CC	none
COc1ccc(-c2ncncc2-c2csc(C)n2)c(O)c1OC	none (no result: Pf growth 96h)
CC#CC[N+](C)(C)CCCCCCCCCC	Pf growth 48h 0.738µM, Pf growth 96h inconclusive
COc1cccc(/C=N/NC(=O)CNC(=O)c2ccco2)c1O	Cycloheximide cs 15
CSc1ncccc1C(=O)OCC(=O)c1cc(C)n(CC2CCCO2)c1C (configuration not stated)	Shiga inhibitor 56, Cycloheximide cs 39
Cc1cccc(NC(=O)COc2coc(CN3CCN(c4ccccc4)CC3)cc2=O)c1	Pf growth 48h 9.28µM, Pf growth 96h inconclusive (no result: Shiga inhibitor, NS1 function inh, Cycloheximide cs)
COc1ccc(Nc2nc(CC(C)=O)ns2)cc1	Shiga inhibitor 68.3, Cycloheximide cs 27.4, Pf growth 96h 2.62µM
O=C(COc1ncnc2ccc(Br)cc12)NC1CCCC1	none (no result: Shiga inhibitor, NS1 function inh, Cycloheximide cs)
O=C(Nc1ccncc1)C1CCN(S(=O)(=O)c2ccc(Cl)c(C(F)(F)F)c2)CC1	Pf growth 48h inconclusive, Pf growth 96h 12µM (no result: Shiga inhibitor, NS1 function inh, Cycloheximide cs)
CCOc1ccc(S(=O)(=O)n2nnc3ccccc32)cc1C(C)C	none (no result: Pf growth 96h)
Clc1ccccc1C(Nc1cnccn1)Nc1cnccn1	none (no result: Pf growth 48h, Shiga inhibitor, Cycloheximide cs, Pf growth 96h)
COc1ccc(CNc2ccc3cn[nH]c3c2)c(OC)c1OC	Pf growth 96h inconclusive (no result: Pf growth 48h)
CCOC(=O)N1CCN(CC(=O)Nc2cc(OC)c(OC)cc2C#N)CC1	Pf growth 48h inconclusive, Pf growth 96h inconclusive (no result: NS1 function inh)
CCn1ccc(C(=O)NC2=C(C#N)CCC2)n1	none
Cc1cccc2cc(C(c3nnnn3C(C)(C)C)N3CCN(C(=O)c4ccco4)CC3)c(=O)[nH]c12 (configuration not stated)	Pf growth 48h 3.29µM
Cc1c(Cl)c([N+](=O)[O-])nn1CC(=O)Nc1ccc2c(c1)OCO2	none
Cc1ncoc1C(=O)N1CCCC(CCC(=O)NCc2ccc(F)c(F)c2)C1 (configuration not stated)	none
OCCCNc1c2c(nc3cc(-c4ccc(Cl)cc4)nn13)CCC2	Pf growth 48h inconclusive, Shiga inhibitor 40.4, Cycloheximide cs 5.9, Pf growth 96h inconclusive
Cc1nn(C)c(Cl)c1CN1CCCC(C(=O)Nc2ccc(-c3cscn3)cc2)C1 (configuration not stated)	Pf growth 48h inconclusive, Pf growth 96h inconclusive
COc1ccc(OC(C)C(=O)N(C)Cc2nc(-c3ccc(OC)cc3)no2)cc1 (configuration not stated)	none
Cc1nc2nc(SCC(=O)N3CCOCC3)nn2c(C)c1Cc1c(F)cccc1Cl	Pf growth 48h 3.7µM
